This note sets out measurements from PubChem BioAssay (EPA / NIEHS).

Active and inactive are the calls of the source. The calls were made as follows: active = hit-call score of the fitted dose curve at least 0.9, where 1 is the maximum; inactive = score below 0.9.

The term AC50 denotes the midpoint of the concentration-response curve, whichever way the signal moves.

Common to all, as to conditions: mRNA level, 48 h; actives raise or lower the signal
Read-out in test [1]: Early growth response protein 1 (EGR1) transcription factor, EGR1 (gene 1958)
Description: LTEA_HepaRG_EGR1: Life Technologies and Expression Analysis (LTEA) Assay for Early growth response protein 1 (EGR1) transcription factor using HepaRG (AID 2283490). Summed up: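 Differentiated human HepaRG cells in serum-free induction medium were exposed in duplicate for 48 h to eight concentrations (top 100 uM, half-log steps) in 0.5% DMSO. EGR1 mRNA was quantified by qRT-PCR, normalized to ACTB, GAPDH and POLR2A, and fitted bidirectionally versus DMSO.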

Read-out in test [2]: Ezrin (EZR), EZR (gene 7430)
Briefly: LTEA_HepaRG_EZR: Life Technologies and Expression Analysis (LTEA) Assay for Ezrin (EZR) using HepaRG (AID 2283491). In outline:
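Differentiated human HepaRG cells, 48 h after plating, were exposed in serum-free induction medium for 48 hours to eight half-log concentrations up to 100 uM in 0.5% DMSO. EZR mRNA was measured by TaqMan qRT-PCR, normalized to ACTB, GAPDH and POLR2A, and fitted bidirectionally against DMSO.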

Read-out in test [3]: Fatty Acid-Binding Protein 1 (FABP1), FABP1 (gene 2168)
Description: LTEA_HepaRG_FABP1: Life Technologies and Expression Analysis (LTEA) Assay for Fatty Acid-Binding Protein 1 (FABP1) using HepaRG (AID 2283494). In outline: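 Differentiated human HepaRG cells were exposed in duplicate for 48 h in serum-free induction medium to 8-point half-log concentration series topping at 100 uM in 0.5% DMSO. FABP1 mRNA measured by TaqMan qRT-PCR, normalized to ACTB/GAPDH/POLR2A; bidirectional fit versus DMSO.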

Read-out in test [4]: Glutathione S-Transferase (GSTA2), GSTA2 (gene 2939)
Description: LTEA_HepaRG_GSTA2: Life Technologies and Expression Analysis (LTEA) Assay for Glutathione S-Transferase (GSTA2) using HepaRG (AID 2283497). Summed up: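 Human HepaRG cells, plated 48 h, then exposed in serum-free induction medium for 48 h to eight half-log concentrations up to 100 uM in 0.5% DMSO, duplicate. GSTA2 mRNA by qRT-PCR, normalized to ACTB/GAPDH/POLR2A; bidirectional fit versus DMSO.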

Read-out in test [5]: Glutamate-cysteine ligase catalytic (GCLC), GCLC (gene 2729)
Briefly: LTEA_HepaRG_GCLC: Life Technologies and Expression Analysis (LTEA) Assay for Glutamate-cysteine ligase catalytic (GCLC) using HepaRG (AID 2283498). In outline:
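Differentiated human HepaRG cells, plated 48 h then switched to serum-free induction medium, were exposed in duplicate for 48 h to 8 half-log concentrations topping at 100 uM in 0.5% DMSO. GCLC mRNA was quantified by qRT-PCR against ACTB, GAPDH and POLR2A.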

Read-out in test [6]: growth arrest and DNA damage 45 (GADD45G), GADD45G (gene 10912)
Briefly: LTEA_HepaRG_GADD45G: Life Technologies and Expression Analysis (LTEA) Assay for growth arrest and DNA damage 45 (GADD45G) using HepaRG (AID 2283499). Summed up: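 Differentiated human HepaRG cells, 48 h post-plating, exposed 48 h in serum-free induction medium to 8 half-log concentrations (top 100 uM, 0.5% DMSO) in duplicate. GADD45G mRNA measured by Fluidigm TaqMan qRT-PCR, normalized to ACTB, GAPDH, POLR2A; bidirectional fit versus DMSO.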

Read-out in test [7]: Glutamate-cysteine ligase regulatory (GCLM), GCLM (gene 2730)
Briefly: LTEA_HepaRG_GCLM: Life Technologies and Expression Analysis (LTEA) Assay for Glutamate-cysteine ligase regulatory (GCLM) using HepaRG (AID 2283500). In outline: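 Differentiated human HepaRG cells exposed 48 h in serum-free induction medium to 8-point half-log concentrations (top 100 uM, 0.5% DMSO), in duplicate. GCLM mRNA quantified by qRT-PCR, normalized to ACTB, GAPDH, POLR2A; bidirectional fitting versus DMSO.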

Read-out in test [8]: Glutathione S-transferase M3 (GSTM3), GSTM3 (gene 2947)
Briefly: LTEA_HepaRG_GSTM3: Life Technologies and Expression Analysis (LTEA) Assay for Glutathione S-transferase M3 (GSTM3) using HepaRG (AID 2283501). In outline:
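Differentiated human HepaRG cells were exposed in duplicate for 48 h in serum-free induction medium, 8 points from 100 uM top in half-log steps, 0.5% DMSO. GSTM3 mRNA was measured by TaqMan qRT-PCR, normalized to ACTB, GAPDH and POLR2A; bidirectional fit versus DMSO.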

Read-out in test [9]: Heat shock 70 kDa protein 1 (HSPA1A), gene 3303
Description: LTEA_HepaRG_HSPA1A: Life Technologies and Expression Analysis (LTEA) Assay for Heat shock 70 kDa protein 1 (HSPA1A) using HepaRG (AID 2283502). Summed up:
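Differentiated human HepaRG cells in serum-free induction medium were exposed in duplicate for 48 h to eight concentrations (top 100 uM, half-log steps, 0.5% DMSO). HSPA1A mRNA was quantified by qRT-PCR, normalized to ACTB, GAPDH and POLR2A, and fitted bidirectionally against DMSO.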

Read-out in test [10]: Hypoxia-inducible factor 1-alpha (Homo sapiens) (UniProt Q16665)
Description: LTEA_HepaRG_HIF1A: Life Technologies and Expression Analysis (LTEA) Assay for Hypoxia-inducible factor 1 (HIF1A) Trancription factor using HepaRG (AID 2283503). In outline:
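HepaRG, 48 h exposure, 8-pt half-log series from 100 uM, 0.5% DMSO vehicle, duplicates. Readout: HIF1A transcript by qRT-PCR (Fluidigm array), housekeeping-normalised. Bidirectional curve fit vs DMSO baseline.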

Read-out in test [11]: 3-Hydroxy-3-Methylglutaryl-CoA Synthase 2 (HMGCS2), HMGCS2 (gene 3158)
Briefly: LTEA_HepaRG_HMGCS2: Life Technologies and Expression Analysis (LTEA) Assay for 3-Hydroxy-3-Methylglutaryl-CoA Synthase 2 (HMGCS2) using HepaRG (AID 2283504). In outline:
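Human HepaRG cells in serum-free induction medium were exposed in duplicate for 48 h to 8-point half-log series from 100 uM top in 0.5% DMSO. HMGCS2 mRNA measured by TaqMan qRT-PCR, normalised to ACTB, GAPDH, POLR2A; bidirectional fit versus DMSO.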

Read-out in a further test: HGF (gene 3082)
Description: LTEA_HepaRG_HGF: Life Technologies and Expression Analysis (LTEA) Assay for Hepatocyte Growth Facto (HGF) using HepaRG (AID 2283505). Summed up: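 Differentiated HepaRG cells in serum-free induction medium exposed 48 h in duplicate, 8 half-log concentrations from 100 uM in 0.5% DMSO. HGF mRNA by qRT-PCR, normalised to ACTB, GAPDH, POLR2A; bidirectional fitting.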

Read-out in test [12]: Insulin Like Growth Factor 1 (IGF1), IGF1 (gene 3479)
Briefly: LTEA_HepaRG_IGF1: Life Technologies and Expression Analysis (LTEA) Assay for Insulin Like Growth Factor 1 (IGF1) using HepaRG (AID 2283506). In outline: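 Differentiated human HepaRG cells were dosed for 48 h in serum-free induction medium with 0.5% DMSO, eight half-log concentrations up to 100 uM, in duplicate. IGF1 mRNA was quantified by qRT-PCR normalized to ACTB, GAPDH, POLR2A; bidirectional fitting versus DMSO.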

Read-out in test [13]: Insulin-like growth factor-binding protein 1 (IGFBP1), IGFBP1 (gene 3484)
Description: LTEA_HepaRG_IGFBP1: Life Technologies and Expression Analysis (LTEA) Assay for Insulin-like growth factor-binding protein 1 (IGFBP1) using HepaRG (AID 2283508). In outline: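 HepaRG cells, plated 48 h then switched to serum-free induction medium, exposed in duplicate for 48 h to 8-point half-log series from 100 uM in 0.5% DMSO. mRNA measured by qRT-PCR, normalized to ACTB/GAPDH/POLR2A; bidirectional fit versus DMSO.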

Read-out in test [14]: Interleukin 6 (IL6), IL6 (gene 3569)
Briefly: LTEA_HepaRG_IL6: Life Technologies and Expression Analysis (LTEA) Assay for Interleukin 6 (IL6) using HepaRG (AID 2283509). In outline: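 Differentiated human HepaRG cells, plated 48 h then switched to serum-free induction medium, were exposed in duplicate for 48 h to eight half-log concentrations up to 100 uM in 0.5% DMSO. IL6 mRNA measured by qRT-PCR, normalized to ACTB/GAPDH/POLR2A.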

Read-out in test [15]: Interleukin 6 Receptor (IL6R), IL6R (gene 3570)
Briefly: LTEA_HepaRG_IL6R: Life Technologies and Expression Analysis (LTEA) Assay for Interleukin 6 Receptor (IL6R) using HepaRG (AID 2283510). Summed up: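 Differentiated human HepaRG cells, plated 48 h then switched to serum-free induction medium, were dosed in duplicate for 48 h at eight half-log concentrations up to 100 uM in 0.5% DMSO. IL6R mRNA quantified by qRT-PCR, normalized to ACTB/GAPDH/POLR2A; bidirectional fit versus DMSO.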

Read-out in test [16]: Potassium channel subfamily K member 1 (KCNK1), KCNK1 (gene 3775)
Description: LTEA_HepaRG_KCNK1: Life Technologies and Expression Analysis (LTEA) Assay for Potassium channel subfamily K member 1 (KCNK1) using HepaRG (AID 2283511). Summed up: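 Differentiated human HepaRG cells in serum-free induction medium were exposed in duplicate for 48 h to 8 half-log concentrations up to 100 uM in 0.5% DMSO. KCNK1 mRNA was measured by TaqMan qRT-PCR, normalized to ACTB, GAPDH and POLR2A, and fitted bidirectionally versus DMSO.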

Read-out in test [17]: Keratin 19 (KRT19), KRT19 (gene 3880)
Briefly: LTEA_HepaRG_KRT19: Life Technologies and Expression Analysis (LTEA) Assay for Keratin 19 (KRT19) using HepaRG (AID 2283512). In outline:
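Differentiated HepaRG cells in serum-free induction medium, exposed 48 h in duplicate to 8 half-log concentrations up to 100 uM in 0.5% DMSO. KRT19 mRNA by qRT-PCR, normalized to ACTB, GAPDH, POLR2A; bidirectional fit vs DMSO.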

Read-out in another test: CYP3A5 (gene 1577)
Briefly: LTEA_HepaRG_CYP3A5: Life Technologies and Expression Analysis (LTEA) Assay for CYP3A5 using HepaRG (AID 2283493). In outline: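 Differentiated HepaRG cells in serum-free induction medium were dosed 48 h with test chemicals (8-point half-log series, top 100 uM, 0.5% DMSO, duplicate). CYP3A5 mRNA measured by qRT-PCR, normalized to ACTB, GAPDH, POLR2A; bidirectional fit versus DMSO.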

Read-out in test [18]: Cytochrome P450 4A22 (Homo sapiens) (UniProt Q5TCH4)
Briefly: LTEA_HepaRG_CYP4A22: Life Technologies and Expression Analysis (LTEA) Assay for Cytochrome P450 4A22 (CYP4A22) using HepaRG (AID 2283495). In outline: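 Differentiated HepaRG cells in serum-free induction medium exposed 48 h in duplicate to eight half-log concentrations up to 100 uM in 0.5% DMSO. CYP4A22 mRNA quantified by TaqMan qRT-PCR, normalized to ACTB, GAPDH and POLR2A; bidirectional fit versus DMSO.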

Hypoxia-inducible factor 1-alpha (Homo sapiens), sequence (Q16665 whole entry, looked up): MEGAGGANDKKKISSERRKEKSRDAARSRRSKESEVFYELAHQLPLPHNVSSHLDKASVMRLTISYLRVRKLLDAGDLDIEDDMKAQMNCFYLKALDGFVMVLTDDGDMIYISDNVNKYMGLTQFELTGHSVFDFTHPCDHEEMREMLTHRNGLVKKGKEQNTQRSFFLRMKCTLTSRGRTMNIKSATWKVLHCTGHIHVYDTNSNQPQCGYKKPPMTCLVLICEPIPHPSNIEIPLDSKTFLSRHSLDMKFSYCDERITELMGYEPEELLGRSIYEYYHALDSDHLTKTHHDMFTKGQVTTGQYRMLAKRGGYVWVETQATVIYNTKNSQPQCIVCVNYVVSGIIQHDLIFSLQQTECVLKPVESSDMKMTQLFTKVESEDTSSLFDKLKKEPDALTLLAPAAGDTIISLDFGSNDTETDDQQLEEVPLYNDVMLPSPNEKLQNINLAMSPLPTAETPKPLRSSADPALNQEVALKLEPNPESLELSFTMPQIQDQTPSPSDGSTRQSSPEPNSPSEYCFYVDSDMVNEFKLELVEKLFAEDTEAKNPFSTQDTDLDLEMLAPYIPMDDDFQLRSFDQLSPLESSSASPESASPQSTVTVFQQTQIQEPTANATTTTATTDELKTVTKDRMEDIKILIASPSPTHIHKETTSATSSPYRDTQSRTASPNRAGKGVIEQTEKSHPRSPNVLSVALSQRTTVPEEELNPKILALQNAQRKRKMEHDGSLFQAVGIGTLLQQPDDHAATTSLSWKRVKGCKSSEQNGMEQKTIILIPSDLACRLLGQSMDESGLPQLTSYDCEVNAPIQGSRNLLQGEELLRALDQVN

On to `O=C(c1ccccc1)c1ccccc1`, for which the call in test [1], in test [2], in [4], in test [5], in test [6] and in [7] was inactive. Further, the outcome (in test [8]; in [9]; in test [10]; in [11]; with HGF (gene 3082); in [12]) was inactive. The compound was classed as inactive in test [13], in test [14], in test [15], in test [16] and in [17]. For the same compound, the AC50 in [3] was 851 nM (active).
In the case of `CCCCCCCCCCCCCCC`, the result (in test [1]; in test [2]; with CYP3A5 (gene 1577); in [3]; in test [18]; in [4]) was inactive. For the same compound, the compound was classed as inactive in [5], in test [6], in test [7], in test [8], in test [9] and in test [10]. The outcome (in test [11]; with HGF (gene 3082); in test [12]; in test [13]; in test [14]; in test [15]) was inactive. Besides, the result in [16] and in test [17] was inactive.
`CCCCC=O`: the compound was classed as inactive (in test [1]; in test [2]; with CYP3A5 (gene 1577); in test [3]; in [18]; in test [4]). Moreover, the call in test [5], in test [6], in test [7], in test [8], in test [9] and in test [10] was inactive. Further, the compound was called inactive (in [11]; with HGF (gene 3082); in test [12]; in test [13]; in test [14]; in test [15]). Moreover, the result in test [16] and in test [17] was inactive.
`CCCCC(CC)C(=O)O` (stereo not drawn): the compound was called inactive (in test [1]; in test [2]; in the test with CYP3A5 (gene 1577); in test [3]; in test [18]; in test [4]). Further, the compound was called inactive in test [5], in test [6], in test [7], in test [8], in test [9] and in [10]. Moreover, the result (in [11]; with HGF (gene 3082); in [12]; in test [13]; in test [14]; in [15]) was inactive. Besides, the result in test [16] and in [17] was inactive.
